The values below come from PubChem BioAssay AID1578 (Sanford-Burnham Center for Chemical Genomics, 2009).

“And” between values parts separate entries of the source, which are not always exact repeats. Equal entries are not always repeated. Among all 290,000 compounds or so, about 3,000 (1%) were called active. This excerpt belongs to a sample that is enriched for actives. Values without a mark were called inactive. Cut-off read from the data, not from the text of the source: active = inhibition mostly above about 36% (no sharp cut-off); inactive = mostly below about 34%.

The nature of the test: NOD1 signaling inhibitors, primary screen, cell-based, luminescence, uHTS (AID 1578).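 Note: HEK-293T reporter cells stimulated with the NOD1 agonist gamma-tri-DAP.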 Particulars: NOD1-driven NF-kB luciferase reporter cells, at 4 µM, active compounds read high.
By inhibition is commonly meant the drop in the measured response relative to a control, in per cent. Regarding `Cc1ccccc1C(=O)Nc1cc(-c2cc(C(C)(C)C)oc2C)nn1C`, the inhibition was -3.8%.

On to `COc1cccc(C(=O)N2CCN(C(=O)C3CC3)CC2)c1`, for which the inhibition was -26.7%.

For the compound `Cc1ccccc1Oc1ncnc(N)c1[N+](=O)[O-]`, the inhibition is 4.6%.

For the compound `COc1ccccc1S(=O)(=O)N1CCC(C(=O)O)(c2ccccc2)CC1`, the inhibition is 14.5%.

For the compound `CN(C(=O)CCl)C1CCCc2ccccc21` (stereo not given), the inhibition is 55.5% (active).

Consider `CCCCOc1ccc(CSc2nc(C)[nH]c2[N+](=O)[O-])cc1[N+](=O)[O-]`, for which the inhibition is 39.8% (active).

For `Fc1ccccc1COc1ccc(Br)cc1CNCc1cccnc1`, the inhibition is -5%.

`COCCn1c(SCC(=O)Nc2ccccc2C(F)(F)F)nc2ccccc2c1=O`: the inhibition was -11.7%.

Turning to `O=C(CSc1nnc(-c2cccnc2)n1Cc1ccco1)Nc1cccc(O)c1`, the inhibition is -18.5%.

In the case of `Cc1ccc(CSc2nnc3ccc(-c4ccncc4)nn23)cc1`, the inhibition was -23.9%.

Turning to `COc1ccc(Nc2ncnc3ccc([N+](=O)[O-])cc23)c(OC)c1`, the inhibition was 7%.

Take `Cc1ccc(C(=O)c2ccc(O)cc2)cc1C`: the inhibition is -29.5%.

For `COc1ccc(CCNC(=O)C2CCN(S(=O)(=O)c3ccc4c(c3)oc(=O)n4C)CC2)cc1OC`, the inhibition is -10.7%.

For `CCOC(=O)CSC1=NN2CCS(=O)(=O)N=C2S1`, the inhibition is -12.9%.

`Cc1ccc2c(c1)C(=O)CC(c1ccc3c(c1)OCCO3)O2` (stereo not given): the inhibition was -0.6%.

Turning to `Cc1ccc(/C=C2\SC(=S)N(CCC(=O)NNC(=O)c3ccccc3O)C2=O)cc1`, the inhibition is -24.7%.

As for `Cc1ccccc1NC(=O)c1ccc2nccnc2c1`, the inhibition was -15.6%.

Consider `Oc1ccc2ccccc2c1/C=N/Nc1ccccc1`, for which the inhibition is -38.9%.

In the case of `Cc1coc2cc3oc(=O)c(CC(=O)N[C@@H](CC(C)C)C(=O)O)c(C)c3cc12`, the inhibition is -5.8%.

On to `Cc1cc(C)c2c(N)c(C(=O)Nc3nccs3)sc2n1`, for which the inhibition is 34.4%.

On to `COc1ccc(S(=O)(=O)N2CCc3ccccc32)cc1C(=O)OCC(=O)c1c(N)n(C)c(=O)n(C)c1=O`, for which the inhibition is -11.1%.

For `COc1ccc(CCNC(=O)c2ccc3c(c2)N(Cc2ccc(F)cc2)CCS3)cc1OC`, the inhibition was -34.1%.

On to `CC1=CC(C)(C)N2C(=O)C3(C(C#N)=C(N)Oc4cc(C)oc(=O)c43)c3cccc1c32` (stereo not given), for which the inhibition was -1.1%.

Regarding `N#Cc1c(-c2ccccc2)c(C#N)c2nc3ccccc3n2c1N`, the inhibition was 37.8%.

As to `COc1cccc(/C=N/Nc2ncccc2[N+](=O)[O-])c1OC`, the inhibition was 39.6% (active).

`Cc1ccc(N(c2ncnc(N)c2[N+](=O)[O-])C2CCCCC2)cc1`: the inhibition was 22.2%.

Regarding `CCOC(=O)C1CCN(C(=O)COC(=O)COc2ccc(Cl)cc2)CC1`, the inhibition is -16%.

Take `O=C(/C=C/c1ccc(OC(F)F)cc1)Nc1cccc(S(=O)(=O)N2CCOCC2)c1`: the inhibition is -23.1%.

Turning to `O=C(NCc1ccccc1)c1ccc(Cn2cc(C(F)(F)F)ccc2=O)cc1`, the inhibition was -8.1%.

For the compound `CCc1ccc(CN2CCC(C(=O)Nc3ccc(Oc4ccccc4)nc3)CC2)o1`, the inhibition was 32.5%.

In the case of `CCN1CCN(CC(=O)N2N=C(c3cccs3)CC2c2ccc(C)cc2)C(=O)C1=O` (stereo not given), the inhibition is -19.6%.

In the case of `CCCC(=O)C1=C(O)C(C(=O)OC)C(C)(C)CC1=Nc1ccc(OC)cc1` (stereo not given), the inhibition was -37.1%.

Regarding `CCn1cc(C(=O)OCC(=O)c2cc(C)n(-c3ccccc3)c2C)c(=O)c2ccc(C)nc21`, the inhibition is 6.2%.

In the case of `NC(=NCCCCCCN=C(N)/N=C(\N)Nc1ccc(Cl)cc1)/N=C(\N)Nc1ccc(Cl)cc1`, the inhibition is 46.6% (active).

For the compound `Cc1ccc(OCCNC(=O)c2ccc3c(c2)OCO3)cc1`, the inhibition is -63.7%.

Consider `CCCC1S/C(=N/N=C/c2ccc(C)cc2)N(Cc2ccc(OC)cc2)C1=O` (stereo not given), for which the inhibition is 39.2%.

In the case of `Cc1nc(N2CCN(c3ccccc3)CC2)[nH]c(=O)c1Cc1ccccc1`, the inhibition was 8.4%.

In the case of `Cc1ccc(C2=[N+]([O-])C3(CCCCC/C3=N\O)N(O)C2(C)C)o1` (stereo not given), the inhibition was 14.4%.

For the compound `CN(CC(=O)Nc1c(Cl)cccc1Cl)C(=O)CCCN1C(=O)c2ccccc2C1=O`, the inhibition was 15.6%.

Regarding `Cn1cnc([N+](=O)[O-])c1S(=O)(=O)c1ccc(Cl)cc1`, the inhibition was -30.1%.

With `Cn1c(=O)c2c(nc(Oc3ccccc3)n2C)n(C)c1=O`, the inhibition was 9.4% and -13.9%.

For `CN(CCC#N)c1ccc(/C=C(\C#N)c2ccccn2)cc1`, the inhibition was 30.9%.

As for `O=C(Nc1cccc(F)c1)N1CCC(n2c(=O)[nH]c3ccccc32)CC1`, the inhibition is -2.7%.

As to `Cc1cc(Nc2ccccc2)nc(NCc2ccccc2)n1`, the inhibition is 52.7%.

With `C/C(=N\NC(=O)c1nnn(-c2nonc2N)c1CN(C)c1ccccc1)c1cccs1`, the inhibition is -19.9%.

Consider `Cc1ccccc1NC(=O)COC(=O)c1cccnc1`, for which the inhibition is -22.1%.

In the case of `Cc1ccc2c3c(cccc13)-c1ccccc1C2=O`, the inhibition is -32.2%.

As for `Cc1nn(C)cc1-c1n[nH]c(=S)n1-c1ccc(F)cc1`, the inhibition was -1.9%.

As for `CC(C)(C)c1cc(CCC(=O)NCCc2ccccn2)cc(C(C)(C)C)c1O`, the inhibition was -9.5%.

Turning to `O=C(CCS(=O)(=O)c1cc2c(cc1Cl)NC(=O)CO2)NCc1ccccc1`, the inhibition is 95% (active).

As for `Fc1ccccc1Cc1nnc2n1N=C(c1ccc(Cl)cc1)CS2`, the inhibition was -16%.

`COc1ccc(C(=O)N(CCc2ccccc2)Cc2ccccc2)c(OC)n1`: the inhibition was -5.7%.

Consider `COc1ccc2ccccc2c1/C=N\NC(=O)c1ccc(C)s1`, for which the inhibition is -3.2%.

For the compound `CCn1cc(C(=O)NCC(OC)OC)c(=O)c2cc(S(=O)(=O)N(C)C3CCCCC3)ccc21`, the inhibition was 59% (active).

For the compound `O=C(CCCn1c(=S)[nH]c2cc3c(cc2c1=O)OCO3)N1CCN(c2ccccc2)CC1`, the inhibition was -1%.

Take `O=C1C(N2CCOCC2)=C(n2nnc3ccccc32)C(=O)c2ccccc21`: the inhibition is 101% (active).

On to `CCCCC(=O)OCC(=O)c1ccc(OCC)cc1`, for which the inhibition was 31.2% (active).

As for `Nc1cc(S(=O)(=O)c2ccc(O)c(N)c2)ccc1O`, the inhibition was -4.4%.

For `CC(NC(=O)/C(C#N)=C/c1ccco1)c1ccccc1` (stereo not given), the inhibition is -8.1%.

With `Oc1c(N=Nc2ccc(F)cc2)ccc2ccccc12`, the inhibition was -69.9%.
